# Experimental data reported in PubChem BioAssay (NCATS).
# The source made the active and inactive calls. Entries that show only a call come without a potency. Calls follow the shape of the dose curve; as a rule, active = well fitted inhibition curve with a large enough effect; inconclusive = small, poorly fitted or top-dose-only effect; inactive = no such curve, though single readings can be large or run the other way.
# Biological target: Pyruvate kinase (Leishmania mexicana) (UniProt Q27686)
# Assay: qHTS Validation Assay for Inhibitors of Leishmania Mexicana Pyruvate Kinase (AID 945)
# Conditions: purified L. mexicana pyruvate kinase, enzyme activity, E451W mutant enzyme; series mostly up to 57.5 µM
# How it was run: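 Eight-point qHTS titrations; enzyme 0.2 nM LmPYK (E451W mutant); substrates 0.5 mM PEP, 0.1 mM ADP; 7 mM MgCl2; 1 h room temperature; PKLight luminescence normalized to neutral control.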
# Chain of Pyruvate kinase (Leishmania mexicana) (Q27686 2-499 E452W): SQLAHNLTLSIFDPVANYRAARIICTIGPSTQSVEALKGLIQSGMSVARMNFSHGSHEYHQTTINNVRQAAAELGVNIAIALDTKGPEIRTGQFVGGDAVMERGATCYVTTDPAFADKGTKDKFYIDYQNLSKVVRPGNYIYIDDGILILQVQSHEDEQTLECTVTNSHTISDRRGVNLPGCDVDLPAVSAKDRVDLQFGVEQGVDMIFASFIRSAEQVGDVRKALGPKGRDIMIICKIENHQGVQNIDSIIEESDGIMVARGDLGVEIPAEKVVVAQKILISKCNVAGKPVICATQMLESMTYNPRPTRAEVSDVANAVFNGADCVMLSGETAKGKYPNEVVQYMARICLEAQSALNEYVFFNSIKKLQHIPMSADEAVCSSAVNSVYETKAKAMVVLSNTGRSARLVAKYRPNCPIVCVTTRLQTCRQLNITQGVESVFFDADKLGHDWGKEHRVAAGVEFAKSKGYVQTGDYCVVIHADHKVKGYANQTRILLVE
row,SMILES,Potency
1,CCOC(=O)Nc1ccc(NCc2ccc(F)cc2)nc1N,inactive
2,CC[N+](CC)(CC)CCOc1cccc(OCC[N+](CC)(CC)CC)c1OCC[N+](CC)(CC)CC,inactive
3,CCCCc1oc2ccccc2c1C(=O)c1cc(I)c(OCCN(CC)CC)c(I)c1,inactive
4,Cc1cnc(C(=O)NCCc2ccc(S(=O)(=O)NC(=O)NC3CCCCC3)cc2)cn1,inactive
5,Cc1ccc(C(=O)Nc2ccc(S(=O)(=O)O)c3cc(S(=O)(=O)O)cc(S(=O)(=O)O)c23)cc1NC(=O)c1cccc(NC(=O)Nc2cccc(C(=O)Nc3cc(C(=O)Nc4ccc(S(=O)(=O)O)c5cc(S(=O)(=O)O)cc(S(=O)(=O)O)c45)ccc3C)c2)c1,inactive
6,O=C(c1ccc(OCCN2CCCCC2)cc1)c1c(-c2ccc(O)cc2)sc2cc(O)ccc12,inactive
7,CN1CCC(=C2c3ccccc3C=Cc3ccccc32)CC1,inactive
8,CN1CCN(CCCN2c3ccccc3Sc3ccc(Cl)cc32)CC1,inactive
9,CN(C)CCOC(c1ccccc1)c1ccccc1,inactive
10,Nc1nc2c(ncn2COC(CO)CO)c(=O)[nH]1,inactive
11,OCCN(CCO)c1nc(N2CCCCC2)c2nc(N(CCO)CCO)nc(N3CCCCC3)c2n1,inactive
12,CCOC(=O)c1ncn2c1CN(C)C(=O)c1cc(F)ccc1-2,inactive
13,CN(C)C(=O)C(CCN1CCC(O)(c2ccc(Cl)cc2)CC1)(c1ccccc1)c1ccccc1,inactive
14,CNCCCC12CCC(c3ccccc31)c1ccccc12,inactive
